Data reported in ChEMBL document CHEMBL1961873, “Compounds: GSK PKIS; Assays: Nanosyn kinase panel” (2012).

target: Tyrosine-protein kinase Blk (Homo sapiens) (UniProt P51451); conditions: at 1 µM
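Also: mean percent inhibition of BLK kinase activity, from GSK PKIS kinase inhibitor set profiling.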

Tyrosine-protein kinase Blk (Homo sapiens), sequence (P51451 2-505 limits assumed): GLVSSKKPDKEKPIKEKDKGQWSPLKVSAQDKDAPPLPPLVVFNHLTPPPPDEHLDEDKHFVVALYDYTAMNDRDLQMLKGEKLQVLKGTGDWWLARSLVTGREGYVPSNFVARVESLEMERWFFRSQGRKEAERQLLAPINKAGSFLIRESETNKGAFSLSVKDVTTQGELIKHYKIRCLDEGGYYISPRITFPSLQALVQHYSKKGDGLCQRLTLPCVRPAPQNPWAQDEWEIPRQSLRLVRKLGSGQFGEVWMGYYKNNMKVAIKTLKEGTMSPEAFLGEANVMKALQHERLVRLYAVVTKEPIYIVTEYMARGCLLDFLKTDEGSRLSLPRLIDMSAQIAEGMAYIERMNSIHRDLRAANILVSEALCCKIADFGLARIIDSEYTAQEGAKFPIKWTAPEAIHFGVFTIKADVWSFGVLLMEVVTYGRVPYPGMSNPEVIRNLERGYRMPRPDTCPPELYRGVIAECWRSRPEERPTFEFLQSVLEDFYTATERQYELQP

Compound	inhibition [%]
O=C(Nc1n[nH]c2cc(-c3ccc(F)cc3)ccc12)C1CC1	7.03
CNC(=O)c1cccc(C#Cc2cncnc2Nc2ccc(OCc3cccc(F)c3)c(Cl)c2)c1	1.17
COc1cccc(-c2c[nH]c3c(N/N=C/c4ccncc4)ncnc23)c1	57.9
CCn1c(-c2nonc2N)nc2cnc(Oc3cccc(NC(=O)c4ccc(N(C)C)cc4)c3)cc21	2.27
COc1ccc(-c2cc3c(N)ncnc3o2)cc1	4.67
c1ccc(-c2nc3n(c2-c2ccc4c(c2)OCO4)CCC3)nc1	3.25
FC(F)(F)c1cccc(-c2nn3ncccc3c2-c2ccnc(Nc3ccc4c(c3)OCCO4)n2)c1	45.5
CC(C)COC(=O)c1ccc2c(c1)/C(=C/Nc1ccc(S(N)(=O)=O)cc1)C(=O)N2	28.6
COc1ccc(-c2nn3ncccc3c2-c2ccnc(Nc3ccc4c(c3)OCCO4)n2)cc1	39.5
CN1CCC(n2cnc(-c3ccc(F)cc3)c2-c2ccnc(N)n2)CC1	6.71
N#Cc1c(NC(=O)c2ccc(F)cc2)sc2c1CCCC2	1.75
COC(=O)Nc1nc2ccc(S(=O)(=O)c3ccc(NC(=O)Nc4cc(C(F)(F)F)ccc4F)cc3)cc2[nH]1	3.18
NS(=O)(=O)c1ccc(N/N=C2\C(=O)Nc3ccc4ncccc4c32)cc1	60
[O-][S+]1CCN(Cc2ccc(-c3ccc4ncnc(Nc5ccc(OCc6cccc(F)c6)c(Cl)c5)c4c3)o2)CC1	7.66
Cc1cccc2c1NC(=O)/C2=N\Nc1ccc(S(N)(=O)=O)cc1	5.96
CS(=O)(=O)CCNCc1ccc(-c2ccc3ncnc(Nc4ccc(OCc5ccccc5)c(C(F)(F)F)c4)c3c2)o1	4.36
CC(=O)Nc1cccc(C#Cc2cncnc2Nc2ccc(OCc3cccc(F)c3)c(Cl)c2)c1	1.37

Compound	inhibition [%]
Nc1nc(-c2cccc(Cl)c2)c(-c2ccc3ncccc3n2)s1	7.22
CNC(=O)c1cncc(/C=C/c2ccccc2Cl)c1	4.55
CCn1c(-c2nonc2N)nc2c(C#CC(C)(C)O)ncc(OC3CCNCC3)c21	3.31
CCn1c(-c2nonc2N)nc2ccccc21	3.02
Cc1ccc(O)cc1Nc1ccnc2cc(-c3ccccn3)ccc12	61.8
Nc1ncc(-c2cccc(S(N)(=O)=O)c2)c2scc(-c3ccc(F)c(Cl)c3)c12	28.2
COc1cc2c(cc1Nc1nc(Nc3ccsc3C(N)=O)c3cc[nH]c3n1)N(C(=O)CN(C)C)CCC2(C)C	6.26
COc1ccc2[nH]c3c4[nH]c5ccc(OC)cc5c4c4c(c3c2c1)C(=O)NC4=O	36.5
Fc1ccc(-c2nn3ccccc3c2-c2ccncc2)cc1	2.66
COc1ccc(-c2cc(-c3c[nH]nc3-c3ccccn3)ccn2)cc1	3.9
c1cc(-c2cnn3nc(N4CCOCC4)ccc23)nc(NC2CC2)n1	7.51
NS(=O)(=O)c1ccc(Nc2ncc(-c3ccccc3)o2)cc1	4.76
CCN(CC)S(=O)(=O)c1ccc(OC)c(Nc2ncc(-c3ccccc3)o2)c1	31.4
CC(=O)NCc1cccc(C#Cc2cncnc2Nc2ccc(OCc3cccc(F)c3)c(Cl)c2)c1	0.29
COc1ccc(-c2oc3ncnc(N)c3c2-c2ccc(NC(=O)Nc3cc(C(F)(F)F)ccc3F)cc2)cc1	41.2
CCn1cc(-c2ccnc3[nH]ccc23)c(-c2cccc(NC(=O)Nc3ccc(OCc4ccccc4)cc3)c2)n1	18.7
